# PubChem BioAssay (EPA / NIEHS)
# Inconclusive results are not listed. Calls of active or inactive are those of the source. How the source made its calls, unless noted: active means hit-call score of the fitted dose curve at least 0.9, where 1 is the maximum; inconclusive means response in the unintended direction; inactive means score below 0.9.
# Assays:
# [1] = read-out: CD69, CD69 (gene 969); test: BSK_LPS_CD69: BioMAP Diversity Plus: LPS Assay for CD69 Biomarker Activity (AID 2284303; active means hit-call score of the fitted dose curve at least 0.9, where 1 is the maximum; inactive means score below 0.9); details: primary human HUVEC with PBMC
# Outline: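 Human umbilical vein endothelial cells co-cultured with PBMC under LPS stimulation, chemical exposure 24 h; cell-surface CD69 measured by ELISA and fitted in the positive direction versus DMSO.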
# [2] = target: Estrogen receptor (Homo sapiens) (UniProt P03372); test: CCTE_Deisenroth_AIME_384WELL_LUC_Active: CCTE's 384-well Estrogen Receptor Transactivation Assay with AIME metabolic competence (ERTA luciferase; metabolism positive), Deisenroth Lab (AID 2284030)
# Chain of Estrogen receptor (Homo sapiens) (P03372 whole entry, looked up): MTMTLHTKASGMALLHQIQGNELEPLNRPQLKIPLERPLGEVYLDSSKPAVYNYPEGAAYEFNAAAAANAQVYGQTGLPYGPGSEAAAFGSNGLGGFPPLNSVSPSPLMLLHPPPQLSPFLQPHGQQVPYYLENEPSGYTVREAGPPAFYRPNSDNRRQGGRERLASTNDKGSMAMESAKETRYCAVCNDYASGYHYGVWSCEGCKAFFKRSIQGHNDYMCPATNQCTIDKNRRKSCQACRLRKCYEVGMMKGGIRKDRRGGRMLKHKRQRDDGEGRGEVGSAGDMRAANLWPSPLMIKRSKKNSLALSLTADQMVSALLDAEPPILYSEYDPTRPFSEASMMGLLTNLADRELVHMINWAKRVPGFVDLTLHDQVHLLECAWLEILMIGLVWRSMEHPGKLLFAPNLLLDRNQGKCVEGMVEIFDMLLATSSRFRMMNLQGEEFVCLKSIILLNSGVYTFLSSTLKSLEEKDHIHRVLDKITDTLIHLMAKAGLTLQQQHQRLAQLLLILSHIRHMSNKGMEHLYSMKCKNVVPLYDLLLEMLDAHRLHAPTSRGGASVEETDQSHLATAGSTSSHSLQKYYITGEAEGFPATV
# Outline: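 Readout: bioluminescent luciferase induction in VM7Luc4E2 cells 24 hour after receiving medium from a 2 h rat hepatic S9 (induced, alginate microsphere) metabolism step. Concentrations 0.002 - 200 uM; activity scaled to 17beta-estradiol positive control.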
# [3] = target: Estrogen receptor (Homo sapiens) (UniProt P03372); test: CCTE_Deisenroth_AIME_384WELL_LUC_Inactive: CCTE's 384-well Estrogen Receptor Transactivation Assay without AIME metabolic competence (ERTA luciferase; metabolism negative), Deisenroth Lab (AID 2284038);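 further: VM7Luc4E2 breast cells given medium preincubated 2 h with S9-free microspheres; hits raise estrogen receptor luciferase signal so potencies reflect agonists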
# Outline: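 Chemicals (10-point series, 0.002 - 200 uM) were incubated 2 hours with alginate-water microsphere lids lacking S9, then the conditioned medium was transferred to VM7Luc4E2 breast cells for 24 hour. Luciferase induction was read by bioluminescence, fitted upward relative to 17beta-estradiol.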
# [4] = target: Estrogen receptor (Homo sapiens) (UniProt P03372); test: CCTE_Deisenroth_AIME_384WELL_LUC_Shift: CCTE's 384-well Estrogen Receptor Transactivation Assay with AIME metabolic competence data shift (ERTA luciferase; difference in metabolism positive and negative), Deisenroth Lab (AID 2284041; active means hit-call score of the fitted dose curve at least 0.9, where 1 is the maximum; inactive means score below 0.9;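 further: shift is response with S9 minus without S9 so positive means metabolism raised ER signal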)
# Outline: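 Chemicals (0.002–200 uM, 10 points) pre-incubated 2 h with alginate-encapsulated induced male Sprague Dawley rat liver S9 or S9-free, then medium applied 24 h to VM7Luc4E2 cells; luciferase. Endpoint is per-concentration difference, S9-positive minus negative.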
# [5] = target: rat CYP2C11, Cyp2c11 (gene 29277) (UniProt P08683); test: NVS_ADME_rCYP2C11: NovaScreen (NVS) CYP450-related Enzyme Activity (ADME) Assay for rat CYP2C11 (AID 2283118)
# Outline: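 Cell-free recombinant rat enzyme with fluorescent substrate; readout 0.33 h after dosing, loss of signal versus acetonitrile control. Initial duplicate single-point at 10 uM; actives rerun in concentration series.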
# [6] = target: rat CYP2C13, Cyp2c13 (gene 171521) (UniProt P20814); test: NVS_ADME_rCYP2C13: NovaScreen (NVS) CYP450-related Enzyme Activity (ADME) Assay for rat CYP2C13 (AID 2283121)
# Chain of rat CYP2C13, Cyp2c13 (gene 171521) (P20814 whole entry, looked up): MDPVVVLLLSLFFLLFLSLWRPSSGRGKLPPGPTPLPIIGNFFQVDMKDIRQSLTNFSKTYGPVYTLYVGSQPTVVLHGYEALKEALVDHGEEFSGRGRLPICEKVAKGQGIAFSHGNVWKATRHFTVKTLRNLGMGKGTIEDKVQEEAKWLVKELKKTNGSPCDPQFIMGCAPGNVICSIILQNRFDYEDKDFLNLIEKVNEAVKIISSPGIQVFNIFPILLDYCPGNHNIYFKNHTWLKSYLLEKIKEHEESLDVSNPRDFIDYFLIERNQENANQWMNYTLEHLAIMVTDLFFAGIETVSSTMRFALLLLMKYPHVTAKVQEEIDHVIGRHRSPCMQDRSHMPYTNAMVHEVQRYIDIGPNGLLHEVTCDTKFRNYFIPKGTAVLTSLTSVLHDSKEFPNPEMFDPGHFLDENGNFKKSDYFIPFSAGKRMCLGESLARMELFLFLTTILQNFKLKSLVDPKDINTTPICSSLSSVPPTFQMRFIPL
# Outline: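 Recombinant rat CYP2C13 with fluorogenic substrate, 0.75 h cell-free incubation; primary screen in duplicate at 10 uM, actives followed in concentration series. Fluorescence loss relative to acetonitrile control indicates inhibition.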
# [7] = CCTE_Mundy_HCI_hNP1_Casp3_7: CCTE's Caspase-Glo 3/7 Assay in human neuroprogenitor cells for Apoptosis, Mundy Lab (AID 2284240; active means hit-call score of the fitted dose curve at least 0.9, where 1 is the maximum; inactive means score below 0.9)
# Outline: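 Luminescent caspase-3/7 readout, 26.5 h post-dose, in human neural progenitor cells from WA09 embryonic stem cells. Cells grew 40–44 h at 37 °C, 5% CO2 before chemical addition. Activity analysed as signal increase over DMSO baseline.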
# [8] = target: rat CYP2A1, Cyp2a1 (gene 24894) (UniProt P11711); test: NVS_ADME_rCYP2A1: NovaScreen (NVS) CYP450-related Enzyme Activity (ADME) Assay for rat CYP2A1 (AID 2283114; active means hit-call score of the fitted dose curve at least 0.9, where 1 is the maximum; inactive means score below 0.9)
# Chain of rat CYP2A1, Cyp2a1 (gene 24894) (P11711 whole entry, looked up): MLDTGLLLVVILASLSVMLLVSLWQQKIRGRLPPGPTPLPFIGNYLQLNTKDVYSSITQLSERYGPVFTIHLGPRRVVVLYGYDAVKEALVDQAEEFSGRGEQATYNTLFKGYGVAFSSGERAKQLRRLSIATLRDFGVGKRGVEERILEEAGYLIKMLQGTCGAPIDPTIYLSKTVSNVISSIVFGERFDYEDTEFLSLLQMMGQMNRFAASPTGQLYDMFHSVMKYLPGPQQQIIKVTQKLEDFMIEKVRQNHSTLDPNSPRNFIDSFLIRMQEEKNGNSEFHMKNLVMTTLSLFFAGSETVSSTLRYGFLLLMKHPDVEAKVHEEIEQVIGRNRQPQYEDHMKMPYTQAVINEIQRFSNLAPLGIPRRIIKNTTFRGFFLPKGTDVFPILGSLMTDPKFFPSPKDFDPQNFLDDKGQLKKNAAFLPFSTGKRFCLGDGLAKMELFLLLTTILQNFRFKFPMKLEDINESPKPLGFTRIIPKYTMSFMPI
# Outline: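 Recombinant rat CYP2A1, cell-free, fluorogenic substrate turnover read by fluorescence intensity 0.75 h after dosing. Primary screen at 10 uM in duplicate; actives rerun as concentration-response up to 20 uM; loss of signal versus acetonitrile control.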
# [9] = target: human Vascular Endothelial Growth Factor Receptor 3 (VEGFR3), FLT4 (gene 2324) (UniProt P35916); test: NVS_ENZ_hVEGFR3: NovaScreen (NVS) Enzymatic Assay for human Vascular Endothelial Growth Factor Receptor 3 (VEGFR3) (AID 2283229)
# Chain of human Vascular Endothelial Growth Factor Receptor 3 (VEGFR3), FLT4 (gene 2324) (P35916 whole entry, looked up): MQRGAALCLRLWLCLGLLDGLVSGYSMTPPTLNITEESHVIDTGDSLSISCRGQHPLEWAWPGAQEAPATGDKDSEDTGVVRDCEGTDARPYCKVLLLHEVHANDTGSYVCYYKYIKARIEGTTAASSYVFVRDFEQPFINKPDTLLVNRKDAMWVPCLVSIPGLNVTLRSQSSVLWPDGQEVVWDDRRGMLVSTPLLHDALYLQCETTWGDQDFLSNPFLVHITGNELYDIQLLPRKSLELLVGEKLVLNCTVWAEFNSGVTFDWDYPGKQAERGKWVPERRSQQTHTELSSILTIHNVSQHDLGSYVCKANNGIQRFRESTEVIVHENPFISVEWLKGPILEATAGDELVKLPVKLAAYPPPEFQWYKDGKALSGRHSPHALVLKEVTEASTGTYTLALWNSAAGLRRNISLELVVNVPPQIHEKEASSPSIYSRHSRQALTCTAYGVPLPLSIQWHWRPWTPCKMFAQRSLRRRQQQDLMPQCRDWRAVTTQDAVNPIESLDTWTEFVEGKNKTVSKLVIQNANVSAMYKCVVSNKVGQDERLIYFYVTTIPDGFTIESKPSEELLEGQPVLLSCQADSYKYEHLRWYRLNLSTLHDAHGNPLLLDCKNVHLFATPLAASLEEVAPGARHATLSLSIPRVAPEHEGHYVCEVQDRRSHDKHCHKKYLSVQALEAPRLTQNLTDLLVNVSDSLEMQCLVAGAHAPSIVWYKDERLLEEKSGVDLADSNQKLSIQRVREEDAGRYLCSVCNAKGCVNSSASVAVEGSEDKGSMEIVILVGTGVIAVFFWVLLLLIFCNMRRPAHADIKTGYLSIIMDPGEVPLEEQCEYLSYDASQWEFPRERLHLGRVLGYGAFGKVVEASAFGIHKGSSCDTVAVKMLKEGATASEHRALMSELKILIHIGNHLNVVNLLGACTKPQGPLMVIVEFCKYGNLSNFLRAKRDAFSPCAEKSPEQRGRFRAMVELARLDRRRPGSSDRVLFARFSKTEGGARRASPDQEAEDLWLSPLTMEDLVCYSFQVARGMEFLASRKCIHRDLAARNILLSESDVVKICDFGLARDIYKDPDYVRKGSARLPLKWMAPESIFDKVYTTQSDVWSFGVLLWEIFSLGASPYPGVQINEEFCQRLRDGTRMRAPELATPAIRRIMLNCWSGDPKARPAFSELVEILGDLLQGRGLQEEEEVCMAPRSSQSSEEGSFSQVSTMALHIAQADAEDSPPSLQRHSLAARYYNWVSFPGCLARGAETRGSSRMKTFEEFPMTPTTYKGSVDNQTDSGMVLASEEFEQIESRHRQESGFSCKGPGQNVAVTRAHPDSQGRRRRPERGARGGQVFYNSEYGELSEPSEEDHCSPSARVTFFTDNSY
# Outline: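 Cell-free recombinant VEGFR3 kinase reaction with fluorescent substrate, read 1 h after dosing by electrophoretic mobility shift separation of substrate and product. Single-concentration duplicate screen at 25 uM, then concentration-response up to 50 uM; loss of activity versus DMSO.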
# [10] = target: rat Monoamine Oxidase, MAO-B, Central (MAOBC), Maob (gene 25750) (UniProt P19643); test: NVS_ENZ_rMAOBC: NovaScreen (NVS) Enzymatic Assay for rat Monoamine Oxidase, MAO-B, Central (MAOBC) (AID 2283238)
# Chain of rat Monoamine Oxidase, MAO-B, Central (MAOBC), Maob (gene 25750) (P19643 whole entry, looked up): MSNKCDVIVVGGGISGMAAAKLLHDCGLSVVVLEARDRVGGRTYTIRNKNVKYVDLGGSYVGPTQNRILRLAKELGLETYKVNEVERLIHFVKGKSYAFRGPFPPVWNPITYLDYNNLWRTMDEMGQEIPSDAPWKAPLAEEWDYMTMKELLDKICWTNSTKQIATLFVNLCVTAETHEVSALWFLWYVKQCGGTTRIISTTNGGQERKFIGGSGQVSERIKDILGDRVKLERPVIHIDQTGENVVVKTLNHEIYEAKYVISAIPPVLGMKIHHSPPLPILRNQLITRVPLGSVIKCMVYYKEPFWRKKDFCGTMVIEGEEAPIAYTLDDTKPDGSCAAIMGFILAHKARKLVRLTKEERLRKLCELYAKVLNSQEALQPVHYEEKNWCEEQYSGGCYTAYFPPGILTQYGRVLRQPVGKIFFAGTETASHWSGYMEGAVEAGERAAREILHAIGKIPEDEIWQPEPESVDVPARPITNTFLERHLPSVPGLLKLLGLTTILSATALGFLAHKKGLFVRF
# Outline: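 MAO-B activity in rat brain tissue preparation, cell-free, measured radiometrically by scintillation counting 1.17 h after dosing. Screened in duplicate at 25 uM; actives then in concentration-response up to 50 uM. Loss of signal versus DMSO scored.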
# [11] = test system: chicken Androgen Receptor (AR), gene 422165; test: ATG_chAR_XSP1: Attagene TRANS-FACTORIAL Multi-Species (XSP1) HepG2 Assay for chicken Androgen Receptor (AR) (AID 2283768)
# Outline: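 HepG2 cells transiently transfected with multiplexed GAL4-UAS reporter units expressing chimeric chicken AR-Gal4; 3 nM 6-alpha-fluorotestosterone for partial AR stimulation; 24 h after dosing, reporter mRNA by RT-PCR and capillary electrophoresis, gain-of-signal versus DMSO.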
# [12] = test system: zebrafish Androgen Receptor (AR), gene 100005148; test: ATG_zfAR_XSP1: Attagene TRANS-FACTORIAL Multi-Species (XSP1) HepG2 Assay for zebrafish Androgen Receptor (AR) (AID 2283771)
# Outline: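 HepG2 cells were transiently transfected with a zebrafish AR-GAL4 reporter system and partially stimulated with 3 nM 6-alpha-fluorotestosterone. Reporter mRNA was measured after 24 h dosing by RT-PCR with capillary electrophoresis, and gain-of-signal was fitted relative to DMSO.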
# [13] = test system: frog Estrogen Receptor (ESR2), gene 100174814; test: ATG_frER2_XSP1: Attagene TRANS-FACTORIAL Multi-Species (XSP1) HepG2 Assay for frog Estrogen Receptor (ESR2) (AID 2283774)
# Outline: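 HepG2 cells transiently transfected with GAL4-UAS reporter units expressing chimeric frog ER-Gal4; 3 nM 6-alpha-fluorotestosterone present. After 24 h dosing, reporter mRNA quantified by RT-PCR and capillary electrophoresis; gain-of-signal fitted relative to DMSO.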
# [14] = test system: zebrafish Estrogen Receptor (ESR2A), gene 317734; test: ATG_zfER2a_XSP1: Attagene TRANS-FACTORIAL Multi-Species (XSP1) HepG2 Assay for zebrafish Estrogen Receptor (ESR2A) (AID 2283778)
# Outline: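 HepG2 cells transiently transfected with GAL4-UAS reporter units driven by a zebrafish ESR2A–Gal4 chimera; 24 h compound exposure with 3 nM 6-alpha-fluorotestosterone present. Reporter mRNA measured by RT-PCR with fluorescent capillary electrophoresis, fitted positive versus DMSO.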
# [15] = target: chicken Estrogen Receptor (ESR1), ESR1 (gene 396099) (UniProt P06212); test: ATG_chERa_XSP1: Attagene TRANS-FACTORIAL Multi-Species (XSP1) HepG2 Assay for chicken Estrogen Receptor (ESR1) (AID 2283779)
# Chain of chicken Estrogen Receptor (ESR1), ESR1 (gene 396099) (P06212 whole entry, looked up, the tested form may be a part): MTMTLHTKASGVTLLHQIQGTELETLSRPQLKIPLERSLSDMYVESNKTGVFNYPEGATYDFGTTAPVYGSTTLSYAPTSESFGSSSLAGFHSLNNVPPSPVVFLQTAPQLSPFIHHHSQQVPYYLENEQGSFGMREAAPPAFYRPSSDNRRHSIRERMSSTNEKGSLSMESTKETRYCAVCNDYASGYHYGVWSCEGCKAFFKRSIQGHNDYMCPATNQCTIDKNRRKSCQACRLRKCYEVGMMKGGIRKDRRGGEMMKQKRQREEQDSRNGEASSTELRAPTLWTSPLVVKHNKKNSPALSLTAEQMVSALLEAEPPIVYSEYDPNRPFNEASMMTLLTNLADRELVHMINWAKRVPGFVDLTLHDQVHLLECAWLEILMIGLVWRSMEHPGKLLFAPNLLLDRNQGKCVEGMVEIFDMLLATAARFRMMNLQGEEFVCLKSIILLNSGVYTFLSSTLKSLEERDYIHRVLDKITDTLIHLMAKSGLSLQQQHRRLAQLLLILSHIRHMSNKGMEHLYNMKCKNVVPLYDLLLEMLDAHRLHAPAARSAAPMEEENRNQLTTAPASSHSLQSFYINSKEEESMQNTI
# Outline: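 HepG2 cells transiently transfected with GAL4-UAS reporter units for chimeric chicken ERα-Gal4, dosed 24 h with 3 nM 6-alpha-fluorotestosterone present. Reporter mRNA by RT-PCR and capillary electrophoresis; gain-of-signal fit versus DMSO.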
# [16] = test system: turtle Estrogen Receptor (ESR1), gene 101933533; test: ATG_trERa_XSP1: Attagene TRANS-FACTORIAL Multi-Species (XSP1) HepG2 Assay for turtle Estrogen Receptor (ESR1) (AID 2283781)
# Outline: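 Turtle ERa as a GAL4 chimera in transiently transfected HepG2 cells; reporter mRNA quantified 24 h after dosing by RT-PCR and capillary electrophoresis. 3 nM 6-alpha-fluorotestosterone present; gain of signal versus DMSO.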
# [17] = test system: turtle Androgen Receptor (AR), gene 101947425; test: ATG_trAR_XSP1: Attagene TRANS-FACTORIAL Multi-Species (XSP1) HepG2 Assay for turtle Androgen Receptor (AR) (AID 2283786)
# Outline: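 HepG2 cells transiently transfected with a turtle AR–GAL4 chimera and GAL4-UAS reporter, co-treated with 3 nM 6-alpha-fluorotestosterone for partial stimulation. Reporter mRNA is quantified at 24 h by RT-PCR and capillary electrophoresis, gain-of-signal versus DMSO.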
# [18] = target: Estrogen receptor beta (Homo sapiens) (UniProt Q92731); test: ATG_hERb_XSP1: Attagene TRANS-FACTORIAL Multi-Species (XSP1) HepG2 Assay for human Estrogen Receptor (ESR2) (AID 2283788)
# Chain of Estrogen receptor beta (Homo sapiens) (Q92731 whole entry, looked up, the tested form may be a part): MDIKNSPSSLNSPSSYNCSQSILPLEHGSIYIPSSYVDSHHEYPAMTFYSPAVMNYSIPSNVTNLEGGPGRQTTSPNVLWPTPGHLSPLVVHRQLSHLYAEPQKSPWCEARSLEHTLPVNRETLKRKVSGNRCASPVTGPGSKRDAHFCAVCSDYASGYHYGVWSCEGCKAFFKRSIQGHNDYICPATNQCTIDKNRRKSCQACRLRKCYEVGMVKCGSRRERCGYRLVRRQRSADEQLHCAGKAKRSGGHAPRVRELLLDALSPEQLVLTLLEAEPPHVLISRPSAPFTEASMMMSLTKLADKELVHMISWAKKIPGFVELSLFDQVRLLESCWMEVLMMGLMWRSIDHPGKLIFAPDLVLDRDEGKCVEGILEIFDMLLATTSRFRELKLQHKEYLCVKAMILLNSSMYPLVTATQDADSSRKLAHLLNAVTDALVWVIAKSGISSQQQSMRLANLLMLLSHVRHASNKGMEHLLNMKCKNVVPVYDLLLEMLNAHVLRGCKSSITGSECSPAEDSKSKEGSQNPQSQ
# Outline: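 HepG2 cells transiently transfected with GAL4-UAS multiplexed reporter units, 3 nM 6-alpha-fluorotestosterone present; 24 h exposure. Reporter mRNA measured by RT-PCR, fluorescent labelling and capillary electrophoresis; gain of signal fitted against DMSO.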
# [19] = ATG_M_19_XSP1: Attagene TRANS-FACTORIAL Multi-Species (XSP1) HepG2 Assay for M19 Transcription Factor (Internal Marker) (AID 2283798)
# Outline: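 HepG2 cells transiently transfected with multiplexed GAL4-UAS reporter units, dosed 24 h with 3 nM 6-alpha-fluorotestosterone present for partial AR stimulation. Reporter mRNA measured by RT-PCR with capillary electrophoresis; gain-of-signal fitted relative to DMSO.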
# [20] = ATG_M_32_XSP1: Attagene TRANS-FACTORIAL Multi-Species (XSP1) HepG2 Assay for M32 Transcription Factor (Internal Marker) (AID 2283799)
# Outline: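 HepG2 cells transiently transfected with multi-species TRANS reporter units, dosed 24 h with 3 nM 6-alpha-fluorotestosterone present. Internal-marker reporter mRNA quantified by RT-PCR and capillary electrophoresis; positive-direction fit versus DMSO.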
structure (smiles),measurement,setting,value
O=[N+]([O-])O,outcome,[1],inactive
CCCC=NO,outcome,[2],inactive
same,outcome,[3],inactive
same,outcome,[4],inactive
O=CNC(N1CCN(C(NC=O)C(Cl)(Cl)Cl)CC1)C(Cl)(Cl)Cl (stereo not given),AC50,[5],5.16 µM (active)
same,outcome,[6],inactive
CNC(=N[N+](=O)[O-])NCC1CCOC1 (stereo not given),outcome,[7],inactive
CC(Cc1ccc(C(C)(C)C)cc1)CN1C[C@@H](C)O[C@@H](C)C1 (stereo not given in full),AC50,[8],3.26 µM (active)
same,outcome,[9],inactive
same,AC50,[10],14.1 µM (active)
CC(C)CCCCCCCOC(=O)c1ccccc1C(=O)OCCCCCCCC(C)C,outcome,[11],inactive
same,outcome,[12],inactive
same,outcome,[13],inactive
same,outcome,[14],inactive
same,outcome,[15],inactive
same,outcome,[16],inactive
same,outcome,[17],inactive
same,outcome,[18],inactive
same,outcome,[19],inactive
same,outcome,[20],inactive
